Results filed as inconclusive are left out. The source made the active and inactive calls. Rule for the calls, unless noted: active = hit-call score of the fitted dose curve at least 0.9, where 1 is the maximum; inactive = score below 0.9.
Legend:
[1] = target: Paired box protein Pax-6 (Homo sapiens) (UniProt P26367); experiment: ATG_Pax6_CIS: Attagene CIS-FACTORIAL HepG2 Assay for human Paired Box 6 (PAX6) (AID 2282956); conditions: HepG2 CIS-FACTORIAL PAX6 reporter transcription, RNA readout; actives raise or lower the signal
In short: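 HepG2 cells transiently transfected with cis-promoter-driven multiplexed reporter units sensing endogenous transcription factor activity; 24 h chemical exposure. Reporter mRNA quantified by RT-PCR, 6-FAM labelling, HpaI digestion and capillary electrophoresis; bidirectional fit versus DMSO baseline.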

[2] = ATG_PXRE_CIS: Attagene CIS-FACTORIAL HepG2 Assay for human Pregnane X Receptor Element (PXRE) (AID 2282957); conditions: HepG2 Attagene CIS-FACTORIAL PXRE reporter, mRNA; actives raise or lower the signal
In short: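 Cis-element reporter mRNA in human hepatoma HepG2 cells is measured 24 h post-dosing by RT-PCR, primer-extension labeling and capillary electrophoresis; gain or loss of signal is fitted relative to DMSO.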

[3] = ATG_PPRE_CIS: Attagene CIS-FACTORIAL HepG2 Assay for human Peroxisome Proliferator-activated Response Element (PPRE) (AID 2282958); conditions: HepG2 PPRE cis-element reporter, Attagene transcription factor profiling; actives raise or lower the signal
In short: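 Measured endpoint: PPRE-controlled reporter mRNA, detected by RT-PCR and capillary electrophoresis fluorescence, from transiently transfected HepG2 cells 24 h after dosing. Curves fitted in both directions using DMSO baseline.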

[4] = ATG_Sox_CIS: Attagene CIS-FACTORIAL HepG2 Assay for human SRY-box transcription factor (SOX) (AID 2282960); conditions: HepG2 Attagene cis-factorial SOX reporter, mRNA; actives raise or lower the signal
In short: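 Gain- or loss-of-signal endpoint, fitted bidirectionally with DMSO as negative control. Based on reporter mRNA from transfected HepG2 cells harvested 24 h post-treatment and quantified via RT-PCR and capillary electrophoresis.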

[5] = target: Transcription factor Sp1 (Homo sapiens) (UniProt P08047); experiment: ATG_Sp1_CIS: Attagene CIS-FACTORIAL HepG2 Assay for human Specificity Protein 1 (Sp1) (AID 2282961); conditions: HepG2 Sp1 cis-reporter transcription, actives raise or lower the signal
In short: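 Endpoint reflects endogenous Sp1 transcriptional activity, not an exogenous fusion protein: HepG2 cells with transfected cis-regulated reporters, 24 h dosing, RT-PCR/capillary electrophoresis mRNA read-out, DMSO-normalised bidirectional fit.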

[6] = ATG_SREBP_CIS: Attagene CIS-FACTORIAL HepG2 Assay for human Sterol Regulatory Element Binding (SREBP) (AID 2282962); conditions: HepG2 Attagene cis-factorial SREBP reporter, mRNA; actives raise or lower the signal
In short: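 HepG2 cells transiently transfected with multiplexed cis-promoter reporter units sensing endogenous transcription factors; reporter mRNA measured 24 h after dosing by RT-PCR, 6-FAM labeling, HpaI digestion and capillary electrophoresis. Bidirectional fit versus DMSO.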

[7] = target: Signal transducer and activator of transcription 3 (Homo sapiens) (UniProt P40763); experiment: ATG_STAT3_CIS: Attagene CIS-FACTORIAL HepG2 Assay for human Signal Transducer and Activator of Transcription 3 (STAT3) (AID 2282963); conditions: HepG2, Attagene cis-factorial STAT3 reporter transcription; actives raise or lower the signal
In short: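 Transcript-level reporter assay. HepG2 transient MRTU transfection, 24 h exposure, fluorescence detection after RT-PCR and CE; DMSO baseline.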

[8] = ATG_TA_CIS: Attagene CIS-FACTORIAL HepG2 Assay for human TA Basal Promoter (AID 2282964); conditions: HepG2 Attagene CIS-factorial TA basal promoter reporter; actives raise or lower the signal
In short: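 HepG2 cells transiently transfected with multiple reporter units under cis promoter elements, reporting endogenous transcription factor activity; this endpoint tracks the TA basal promoter as background control. Reporter mRNA after 24 h dosing measured by RT-PCR/capillary electrophoresis; bidirectional fits versus DMSO.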

[9] = ATG_TCF_b_cat_CIS: Attagene CIS-FACTORIAL HepG2 Assay for human T-Cell-Factor with beta-catenin (TCF/b-cat) (AID 2282965); conditions: HepG2 TCF/beta-catenin cis-reporter transcription, actives raise or lower the signal
In short: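 In this cis-format system, transfected HepG2 cells report endogenous transcription factor activity. Readout after 24 h exposure is reporter transcript abundance from RT-PCR and capillary electrophoresis, analysed for gain or loss of signal versus DMSO.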

[10] = ATG_TAL_CIS: Attagene CIS-FACTORIAL HepG2 Assay for human TAL Basal Promoter (AID 2282966); conditions: HepG2 Attagene cis-factorial TAL promoter reporter; actives raise or lower the signal;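 note: background control endpoint measuring basal TAL promoter reporter mRNA not a specific factor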
In short: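 In this cell-based multiplex, HepG2 liver cells bearing cis-promoter reporter constructs are dosed for 24 hours. Total RNA is reverse-transcribed and amplified, labelled fragments are sized by capillary electrophoresis, and signal changes are fitted bidirectionally versus DMSO.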

[11] = ATG_TGFb_CIS: Attagene CIS-FACTORIAL HepG2 Assay for human Transforming Growth Factor (TGF) (AID 2282967); conditions: HepG2 Attagene CIS TGFb reporter, mRNA transcription; actives raise or lower the signal
In short: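 HepG2 cells transiently transfected with cis-promoter-driven multiple reporter units measure endogenous TF activity; reporter mRNA quantified at 24 h by RT-PCR, FAM labeling, HpaI digestion and capillary electrophoresis. Bidirectional fit vs DMSO.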

[12] = ATG_VDRE_CIS: Attagene CIS-FACTORIAL HepG2 Assay for human Vitamin D Receptor Element (VDRE) (AID 2282968); conditions: HepG2 VDRE cis-reporter transcription, actives raise or lower the signal
In short: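 RT-PCR/CE readout of reporter mRNA; HepG2, transient transfection, 24 h dosing; DMSO baseline; bidirectional analysis.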

[13] = target: Nuclear receptor subfamily 1 group I member 3 (Homo sapiens) (UniProt Q14994); experiment: ATG_CAR_TRANS: Attagene TRANS-FACTORIAL HepG2 Assay for human Constitutive Androstane Receptor (CAR) (AID 2282969; active = hit-call score of the fitted dose curve at least 0.9, where 1 is the maximum;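 note: activators raise reporter mRNA above DMSO so AC50 marks induction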); conditions: HepG2 Attagene TRANS-FACTORIAL CAR reporter
In short: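 HepG2 cells transiently transfected with multiplexed GAL4-UAS reporter units expressing chimeric NR-Gal4 proteins; compound exposure 24 h. Reporter mRNA measured by RT-PCR, 6-FAM labelling, HpaI digestion and capillary electrophoresis; gain-of-signal fitted against DMSO baseline.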

[14] = target: X-box-binding protein 1 (Homo sapiens) (UniProt P17861); experiment: ATG_Xbp1_CIS: Attagene CIS-FACTORIAL HepG2 Assay for human X-box Binding Protein 1 (XBP1) (AID 2282972); conditions: HepG2 XBP1 cis-element reporter, Attagene multiplex; actives raise or lower the signal
In short: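 HepG2 cells transiently transfected with multiple cis-element reporter units report endogenous TF activity; 24 h exposure, then reporter mRNA measured by RT-PCR, 6-FAM labelling, HpaI digestion and capillary electrophoresis. Bidirectional fitting versus DMSO.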

[15] = ATG_M_19_TRANS: Attagene TRANS-FACTORIAL HepG2 Assay for M19 Transcription Factor (Internal Marker) (AID 2282974; active = hit-call score of the fitted dose curve at least 0.9, where 1 is the maximum); conditions: HepG2 Attagene TRANS-FACTORIAL M19 internal marker reporter
In short: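 Using RT-PCR and capillary electrophoresis, reporter mRNA from transiently transfected human HepG2 cells was quantified following 24 h exposure; activity was fitted in the positive direction against DMSO.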

[16] = target: Glucocorticoid receptor (Homo sapiens) (UniProt P04150); experiment: ATG_GR_TRANS: Attagene TRANS-FACTORIAL HepG2 Assay for human Glucocorticoid Receptor (GR) (AID 2282978; active = hit-call score of the fitted dose curve at least 0.9, where 1 is the maximum;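 note: activators score as hits since higher reporter transcript over DMSO is fitted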); conditions: HepG2 Attagene TRANS GR reporter, mRNA transcription
In short: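 Exogenous NR-GAL4 fusion activity was assessed through induced GAL4-UAS reporter transcripts in transfected human HepG2 cells, quantified after 24 h by RT-PCR and fluorescent capillary electrophoresis with DMSO as baseline.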

[17] = ATG_RORE_CIS: Attagene CIS-FACTORIAL HepG2 Assay for human RAR-related Orphan Receptor Element (RORE) (AID 2282959); conditions: HepG2 Attagene cis-factorial RORE reporter, mRNA; actives raise or lower the signal
In short: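 Transiently transfected HepG2 reporter cells were treated 24 h. Reporter transcripts were detected by RT-PCR and capillary electrophoresis, with bidirectional fitting against DMSO.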

[18] = target: Estrogen-related receptor gamma (Homo sapiens) (UniProt P62508); experiment: ATG_ERRg_TRANS: Attagene TRANS-FACTORIAL HepG2 Assay for human Estrogen-Related Receptor gamma (ERRg) (AID 2282977; active = hit-call score of the fitted dose curve at least 0.9, where 1 is the maximum;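 note: hits increase reporter signal over DMSO so potencies reflect activators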); conditions: HepG2 Attagene TRANS reporter, ERRg transactivation
In short: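 Transfect HepG2 with multiple GAL4-UAS reporter transcription units; dose chemicals 24 h; isolate RNA, reverse-transcribe with oligo(dT), PCR-amplify, label with 6-FAM, digest with HpaI; size fragments by capillary electrophoresis. DMSO serves as negative control.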

[19] = ATG_GAL4_TRANS: Attagene TRANS-FACTORIAL HepG2 Assay for GAL4 (Internal Marker) (AID 2282976; active = hit-call score of the fitted dose curve at least 0.9, where 1 is the maximum); conditions: HepG2 Attagene TRANS GAL4 internal marker reporter
In short: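 RT-PCR/capillary electrophoresis readout of reporter mRNA. HepG2, transient MRTU transfection (GAL4-UAS reporters), 24 h compound exposure. Background-control endpoint, positive direction vs DMSO baseline.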

[20] = target: Steroid hormone receptor ERR1 (Homo sapiens) (UniProt P11474); experiment: ATG_ERRa_TRANS: Attagene TRANS-FACTORIAL HepG2 Assay for human Estrogen-Related Receptor alpha (ERRa) (AID 2282971; active = hit-call score of the fitted dose curve at least 0.9, where 1 is the maximum); conditions: HepG2 Attagene TRANS reporter, ERRa transactivation
In short: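 Transfected HepG2, 24 h dosing, ERRa-Gal4 chimera driving GAL4-UAS reporter. Readout: reporter mRNA via RT-PCR plus capillary electrophoresis (fluorescence). Positive direction vs DMSO control.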

Measured: AC50

Chain of Paired box protein Pax-6 (Homo sapiens) (P26367 whole entry, looked up): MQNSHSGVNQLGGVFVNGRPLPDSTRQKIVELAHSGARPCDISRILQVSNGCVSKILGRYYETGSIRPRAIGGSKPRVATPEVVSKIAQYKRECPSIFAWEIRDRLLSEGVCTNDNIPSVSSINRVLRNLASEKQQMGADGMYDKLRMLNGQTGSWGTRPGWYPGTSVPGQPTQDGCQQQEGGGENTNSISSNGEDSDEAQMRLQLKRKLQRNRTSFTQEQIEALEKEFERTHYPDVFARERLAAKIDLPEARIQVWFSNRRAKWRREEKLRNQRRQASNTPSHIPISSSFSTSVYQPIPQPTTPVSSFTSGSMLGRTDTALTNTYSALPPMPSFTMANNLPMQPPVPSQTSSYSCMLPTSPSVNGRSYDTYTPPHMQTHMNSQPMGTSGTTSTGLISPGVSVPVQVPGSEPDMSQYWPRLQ
Chain of Transcription factor Sp1 (Homo sapiens) (P08047 whole entry, looked up, the tested form may be a part): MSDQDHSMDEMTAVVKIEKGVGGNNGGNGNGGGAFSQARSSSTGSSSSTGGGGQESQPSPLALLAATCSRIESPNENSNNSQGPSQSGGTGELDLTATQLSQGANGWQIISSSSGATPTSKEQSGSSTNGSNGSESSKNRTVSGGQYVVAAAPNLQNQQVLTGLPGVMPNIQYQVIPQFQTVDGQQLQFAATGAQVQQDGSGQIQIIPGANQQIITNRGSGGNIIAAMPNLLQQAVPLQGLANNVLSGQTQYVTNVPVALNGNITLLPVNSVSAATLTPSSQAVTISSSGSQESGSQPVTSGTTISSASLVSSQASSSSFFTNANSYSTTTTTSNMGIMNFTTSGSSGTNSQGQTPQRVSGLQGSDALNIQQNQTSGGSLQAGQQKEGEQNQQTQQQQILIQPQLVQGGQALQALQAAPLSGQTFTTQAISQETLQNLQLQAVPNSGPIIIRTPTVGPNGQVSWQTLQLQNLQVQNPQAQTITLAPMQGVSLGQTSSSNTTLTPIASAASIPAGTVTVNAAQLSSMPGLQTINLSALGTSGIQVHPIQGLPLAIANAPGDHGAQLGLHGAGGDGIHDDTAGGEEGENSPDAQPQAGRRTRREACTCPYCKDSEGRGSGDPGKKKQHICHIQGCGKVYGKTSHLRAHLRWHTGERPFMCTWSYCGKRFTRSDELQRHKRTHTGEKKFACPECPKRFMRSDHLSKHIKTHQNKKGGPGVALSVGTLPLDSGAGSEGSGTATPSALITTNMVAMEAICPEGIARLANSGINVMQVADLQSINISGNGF
Chain of Signal transducer and activator of transcription 3 (Homo sapiens) (P40763 whole entry, looked up): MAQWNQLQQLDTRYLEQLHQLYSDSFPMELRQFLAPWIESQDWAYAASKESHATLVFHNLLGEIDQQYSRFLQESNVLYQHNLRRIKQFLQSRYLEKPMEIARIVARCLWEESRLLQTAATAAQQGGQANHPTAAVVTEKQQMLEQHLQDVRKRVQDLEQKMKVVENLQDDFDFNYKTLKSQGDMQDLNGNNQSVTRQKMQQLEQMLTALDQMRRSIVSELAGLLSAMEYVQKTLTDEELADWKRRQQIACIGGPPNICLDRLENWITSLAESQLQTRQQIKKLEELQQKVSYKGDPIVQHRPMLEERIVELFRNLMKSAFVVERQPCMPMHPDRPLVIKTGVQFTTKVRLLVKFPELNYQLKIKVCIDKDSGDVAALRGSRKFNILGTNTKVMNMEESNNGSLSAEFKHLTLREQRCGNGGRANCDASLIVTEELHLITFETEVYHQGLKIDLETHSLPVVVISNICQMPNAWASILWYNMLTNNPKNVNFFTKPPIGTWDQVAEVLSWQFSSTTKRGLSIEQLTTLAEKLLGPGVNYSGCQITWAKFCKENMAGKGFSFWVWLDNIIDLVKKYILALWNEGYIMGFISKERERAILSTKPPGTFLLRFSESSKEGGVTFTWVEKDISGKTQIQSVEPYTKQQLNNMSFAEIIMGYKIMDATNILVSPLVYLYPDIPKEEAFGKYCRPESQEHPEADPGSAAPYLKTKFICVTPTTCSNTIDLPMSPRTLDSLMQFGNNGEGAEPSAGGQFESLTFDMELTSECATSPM
Chain of Nuclear receptor subfamily 1 group I member 3 (Homo sapiens) (Q14994 whole entry, looked up, the tested form may be a part): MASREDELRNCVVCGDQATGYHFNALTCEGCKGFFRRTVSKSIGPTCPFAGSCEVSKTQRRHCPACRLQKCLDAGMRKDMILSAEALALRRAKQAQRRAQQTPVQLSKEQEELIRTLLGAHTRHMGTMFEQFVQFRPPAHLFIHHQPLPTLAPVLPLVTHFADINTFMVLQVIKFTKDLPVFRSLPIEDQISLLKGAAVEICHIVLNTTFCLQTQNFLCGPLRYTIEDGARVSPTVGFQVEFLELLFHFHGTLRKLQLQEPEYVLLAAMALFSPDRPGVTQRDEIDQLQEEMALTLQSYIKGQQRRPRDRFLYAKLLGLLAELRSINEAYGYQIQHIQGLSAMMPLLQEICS
Chain of Glucocorticoid receptor (Homo sapiens) (P04150 whole entry, looked up, the tested form may be a part): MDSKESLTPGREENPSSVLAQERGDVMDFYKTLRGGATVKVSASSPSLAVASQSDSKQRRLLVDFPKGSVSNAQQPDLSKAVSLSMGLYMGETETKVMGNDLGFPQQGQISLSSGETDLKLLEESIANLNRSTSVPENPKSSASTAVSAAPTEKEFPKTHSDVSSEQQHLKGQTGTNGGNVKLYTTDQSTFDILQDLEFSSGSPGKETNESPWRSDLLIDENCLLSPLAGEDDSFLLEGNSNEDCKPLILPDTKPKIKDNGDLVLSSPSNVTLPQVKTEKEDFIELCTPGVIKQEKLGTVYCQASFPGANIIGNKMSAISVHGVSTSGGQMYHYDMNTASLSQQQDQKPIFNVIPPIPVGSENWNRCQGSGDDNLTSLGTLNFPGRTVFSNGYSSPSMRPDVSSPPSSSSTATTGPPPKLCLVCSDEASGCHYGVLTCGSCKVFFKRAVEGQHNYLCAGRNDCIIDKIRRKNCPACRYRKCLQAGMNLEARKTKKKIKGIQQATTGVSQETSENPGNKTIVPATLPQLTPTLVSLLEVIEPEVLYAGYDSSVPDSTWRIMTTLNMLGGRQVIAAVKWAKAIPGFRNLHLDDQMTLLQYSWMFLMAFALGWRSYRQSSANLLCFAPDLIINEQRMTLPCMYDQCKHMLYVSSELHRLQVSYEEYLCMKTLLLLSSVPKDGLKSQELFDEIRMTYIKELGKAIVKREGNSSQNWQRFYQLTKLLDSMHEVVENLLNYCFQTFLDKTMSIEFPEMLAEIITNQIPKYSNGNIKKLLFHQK
Chain of Estrogen-related receptor gamma (Homo sapiens) (P62508 whole entry, looked up, the tested form may be a part): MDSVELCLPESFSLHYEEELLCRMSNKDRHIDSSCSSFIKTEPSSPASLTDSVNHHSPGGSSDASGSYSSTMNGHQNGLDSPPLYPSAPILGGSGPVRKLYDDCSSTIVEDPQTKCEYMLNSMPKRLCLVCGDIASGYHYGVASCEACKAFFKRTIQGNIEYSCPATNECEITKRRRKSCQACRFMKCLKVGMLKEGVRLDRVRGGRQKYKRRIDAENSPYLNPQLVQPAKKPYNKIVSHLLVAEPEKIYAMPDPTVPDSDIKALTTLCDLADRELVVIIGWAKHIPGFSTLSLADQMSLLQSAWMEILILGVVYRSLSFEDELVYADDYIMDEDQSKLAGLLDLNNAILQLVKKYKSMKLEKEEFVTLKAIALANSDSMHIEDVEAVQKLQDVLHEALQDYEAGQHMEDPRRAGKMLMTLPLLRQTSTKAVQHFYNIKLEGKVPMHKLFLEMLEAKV
Chain of X-box-binding protein 1 (Homo sapiens) (P17861 whole entry, looked up): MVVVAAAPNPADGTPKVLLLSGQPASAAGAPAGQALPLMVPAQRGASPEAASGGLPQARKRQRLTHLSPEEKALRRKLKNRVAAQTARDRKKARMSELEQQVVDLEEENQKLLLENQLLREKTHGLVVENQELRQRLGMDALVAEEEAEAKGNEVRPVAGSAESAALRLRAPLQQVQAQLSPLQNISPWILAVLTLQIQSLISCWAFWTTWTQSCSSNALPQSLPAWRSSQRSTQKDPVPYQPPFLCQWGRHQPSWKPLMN
Chain of Steroid hormone receptor ERR1 (Homo sapiens) (P11474 whole entry, looked up, the tested form may be a part): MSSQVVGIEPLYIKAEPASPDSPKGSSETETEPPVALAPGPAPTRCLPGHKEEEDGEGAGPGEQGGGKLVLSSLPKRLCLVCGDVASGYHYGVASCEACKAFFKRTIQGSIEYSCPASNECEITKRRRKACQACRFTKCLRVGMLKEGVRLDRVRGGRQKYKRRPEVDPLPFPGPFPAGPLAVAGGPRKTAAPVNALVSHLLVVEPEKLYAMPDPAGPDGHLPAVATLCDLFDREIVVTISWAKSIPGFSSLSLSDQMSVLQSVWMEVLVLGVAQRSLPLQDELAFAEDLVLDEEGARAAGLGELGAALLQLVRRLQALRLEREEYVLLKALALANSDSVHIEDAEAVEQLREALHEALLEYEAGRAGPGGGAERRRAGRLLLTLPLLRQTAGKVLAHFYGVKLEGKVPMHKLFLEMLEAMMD

N[C@@H](Cc1cc(I)c(Oc2cc(I)c(O)c(I)c2)c(I)c1)C(=O)O
active: [2] 6.42 µM | [3] 22.1 µM | [6] 22.7 µM | [12] 18.8 µM
not listed: [17] | [18] | [19] | [20]
inactive: all other assays above

CC(C)(C)C1=CC(=O)C(C(C)(C)C)=CC1=O
inactive: [17] | [4] | [7] | [8] | [11] | [14] | [18]
active: [1] 61.5 µM | [2] 1.29 µM | [3] 13.4 µM | [6] 25.7 µM | [9] 50 µM | [12] 19.7 µM

O=Cc1ccccc1S(=O)(=O)O
not listed: [5] | [8] | [13] | [15] | [16] | [18] | [19] | [20]
inactive: all other assays above

CCC1(C)NC(=O)NC1=O (configuration not stated)
not listed: [13] | [16] | [17] | [18] | [20]
inactive: all other assays above

CC1CC(O)CC(C)(C)C1 (configuration not stated)
not listed: [5] | [8] | [12] | [13] | [16] | [18] | [19]
inactive: all other assays above

Clc1ccc(C(c2ccccc2Cl)C(Cl)Cl)cc1 (configuration not stated)
inactive: [1] | [6] | [8] | [11] | [15] | [16]
active: [2] 1.5 µM | [3] 31.9 µM | [17] 27.3 µM | [4] 182 µM | [7] 161 µM | [9] 59.9 µM

C1CCOC1
active: [2] 37.3 µM
not listed: [12] | [17]
inactive: all other assays above

O=c1c(O)c(-c2ccc(O)cc2)oc2cc(O)cc(O)c12
active: [2] 39.1 µM
not listed: [12] | [15] | [16] | [17] | [19] | [20]
inactive: all other assays above

ClC(c1ccccc1)(c1ccccc1)c1ccccc1
active: [2] 2.59 µM
not listed: [9] | [12] | [15] | [17] | [18] | [20]
inactive: all other assays above
